Hits are enriched below; roughly 6.3% of the tested compounds scored in any of these assays.
Mdm2-MdmX inh = inhibitors of human Mdm2-MdmX association, primary screen, cell-based, luminescence, split luciferase, SaOS-2, uHTS; 3% of 330,000 active; SaOS-2 split-luciferase Mdm2/MdmX complementation; Protein Mdm4 (Homo sapiens) + E3 ubiquitin-protein ligase Mdm2 (Homo sapiens), …; inhibition, % at 8 µM;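 active = inhibition of at least 50% at 8 µM in the primary screen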
tim10-1 inh = growth inhibitors of tim10-1 mutant yeast, primary screen, luminescence, uHTS; S. cerevisiae tim10-1 ts strain growth, BacTiter-Glo, 24 h; inhibition, % at 20 µM; 2.2% of 330,000 active; AID 463190, 2010;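 active = inhibition of at least 40%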;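 also: mutant grown at 25 °C; 0% = DMSO wells with yeast and 100% = wells holding no yeast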
MPTP block = mitochondrial permeability transition pore inhibitors, primary screen, biochemical, isolated mouse mitochondria, absorbance | Ca2+ swelling absorbance, 30 min | inhibition, % at 10 µM | 1.4% of 360,000 active;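 active = inhibition of 50% or more, scaled per plate between neutral and stimulator controls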;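 also: 0% = DMSO wells given calcium and 100% = 1 mM EGTA wells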
TIM10 inh = growth inhibitors of isogenic TIM10 control yeast, primary screen, counter-screen for tim10-1 yeast inhibitor project, luminescence, uHTS; inhibition, % at 10 µM; AID 463195, 2010; S. cerevisiae TIM10 strain growth, BacTiter-Glo luminescence, 24 h; 1.4% of 330,000 active;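 active = inhibition of 40% or more at the single tested concentration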;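 also: wild-type TIM10 isogenic control strain grown at permissive 25 °C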
tim23-1 inh = growth inhibitors of tim23-1 mutant yeast, primary screen, luminescence, uHTS; S. cerevisiae tim23-1 growth, BacTiter-Glo luminescence, 24 h; 1.3% of 330,000 active; inhibition, % at 20 µM;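 active = growth inhibition of the mutant yeast at or above 50%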;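 also: temperature-sensitive mutant grown at 25 °C; plate controls were DMSO-treated mutant yeast for no effect and medium wells lacking yeast for full effect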
Mdm2 MdmX conf = Mdm2-MdmX complex disruptors, retested hits, confirmation, luminescence, single concentration | shares compounds with Mdm2-MdmX inh | Mdm2-MdmX binding, luminescent assay | inhibition, % at 8 µM | 55% of 10,000 active; in the data active = inhibition above about 40%
FLuc counter = full-length luciferase signal inhibition, confirmation, counter-screen for Mdm2/MdmX interaction inhibitor project, cell-based, single concentration, SaOS-2; shares compounds with Mdm2-MdmX inh; SaOS-2 full-length luciferase counterscreen, luminescence; inhibition, % at 8 µM; 77% of 6,200 active; AID 504607, 2011;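 active = mean inhibition at 8 µM reaching about 37%, which flags the compound as non-specific, limit read from the data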;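 also: p53-null SaOS-2 cells with luciferase driven by a doxycycline-inducible promoter; compound on cells about two nights before reading with doxycycline added after day one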
Active calls of the source: *; / = no result given.

SMILES	Mdm2-MdmX inh	tim10-1 inh	MPTP block	TIM10 inh	tim23-1 inh	Mdm2 MdmX conf	others
COc1ccc(-n2nc(C(=O)NCC(=O)Nc3cccc(Cl)c3)c3ccccc3c2=O)cc1OC	79.8*	-31.2	0.0	-17.2	-24.8	47.7*	FLuc counter=37.1*
NS(=O)(=O)c1ccc(CCN2C(=O)/C(=C\c3ccc(Cl)cc3)SC2=S)cc1	95.1*	-5.5	7.2	-7.1	-14.6	96.5*	FLuc counter=46.4*
CN1CCN(CC/C=C2/c3ccccc3Sc3ccc(S(=O)(=O)N(C)C)cc32)CC1	67.5*	24.3	1.6	9.4	17.4	27.4
Nc1ncnc2c1ncn2[C@@H]1O[C@H](C(=O)Nc2cc(C(F)(F)F)cc(C(F)(F)F)c2)[C@@H](O)[C@H]1O	/	/	0.4	/	/	/
CCCCN1C(=O)C(=O)NC[C@@H]1CC1CCCCC1	/	/	-2.0	/	/	/
C=Cn1ccnc1P(=S)(c1ccc2c(c1)c1ccccc1n2CC)c1nccn1C=C	66.6*	23.9	0.9	27.8	39.7	63.2*	FLuc counter=55.9*
CCn1c(CN2CCC(C)CC2)nc2cc(S(=O)(=O)N3CCCCC3)ccc21	/	/	28.1	/	/	/
COC(=O)c1cn(C(=O)OC)c2ccccc12	-8.1	17.9	1.2	23.2	3.5	/
CN1C2CCC1/C(=C/c1cccn1C)C(=O)/C2=C\c1cccn1C	2.4	22.4	5.2	20.9	11.6	/
CCOC(=O)c1c(NC(=O)/C=C/C(=O)O)sc(C)c1-c1ccc(C(C)(C)C)cc1	86.9*	-9.6	-2.7	-10.4	-14.3	79.8*	FLuc counter=56.4*
CC(CO)NS(=O)(=O)c1cc(Cl)ccc1F (centres undefined)	/	/	1.4	/	/	/
CCC(C)(C)C(=O)O[C@H]1C[C@@H](C)C=C2C=C[C@H](C)[C@H](CC[C@@H]3C[C@@H](O)CC(=O)O3)[C@H]21	55.2*	28.7	/	12.3	23.5	21.6
c1ccc(COc2ncnc3c2ncn3CCCNCC(c2ccccc2)c2ccccc2)cc1	/	/	1.6	/	/	/
O=C1/C(=C/c2ccccn2)SC(=S)N1CCc1ccccc1	3.1	-3.8	6.0	13.4	8.5	/
O=C(CSc1nnnn1-c1ccccc1)Nc1ncc(Cc2cccc(Cl)c2Cl)s1	56.2*	20.4	1.9	15.8	2.5	16.4
c1ccn2c(SCc3ccc4c(c3)OCCO4)nnc2c1	-2.1	13.8	-2.3	12.3	5.4	/
O=C(Nc1ccc2oc(=O)ccc2c1)c1ccc(-c2ccccc2[N+](=O)[O-])o1	62.0*	-15.5	6.3	0.6	-11.9	-7.5
Cc1cc(C)cc(NS(=O)(=O)c2ccc(-c3cnc(C4CC4)o3)cc2)c1	75.3*	32.2	2.1	-35.2	28.1	68.0*	FLuc counter=68.8*
COC[C@H]1CCCN1[C@H]1CS(=O)(=O)N[C@@H]1COCc1ccccc1	/	/	1.9	/	/	/
COc1ccc([N+](=O)[O-])cc1NC(=S)Nc1ccccc1	15.5	10.0	-7.4	13.1	13.0	/
CCN(CC)c1ccc(N2C(=O)/C(=C/c3cccs3)SC2=S)cc1	52.2*	8.5	0.8	-4.9	-11.5	20.4
C[C@]12CCC3C(CC[C@H]4CCCC[C@]34C)C1CC[C@@]2(O)CNCCO (some centres undefined)	98.0*	-0.6	-0.6	3.5	10.4	79.3*	FLuc counter=41.7*
CCOC(=O)C(=O)Nc1ccc(S(=O)(=O)Nc2nccs2)cc1	11.3	-4.5	2.4	1.7	-8.1	/
O=C1c2cccc(-c3ccc(C(F)(F)F)cc3)c2C2CC=CCN12 (centres undefined)	/	/	-1.7	/	/	/
